Data from publication PMC5540273 (PLoS ONE, 2017).
Where two headings read alike, the source gives them in different places.

How the values were obtained:
[1] = system: TAOK1; details: concentration: 1 μM, replicates: in singlicate; n = 1
[2] = system: TAOK2; details: concentration: 1 μM, replicates: in singlicate; n = 1
[3] = system: TAOK3; details: concentration: 1 μM, replicates: in singlicate; n = 1
[4] = system: TBK1; details: concentration: 1 μM, replicates: in singlicate; n = 1
[5] = system: TEC; details: concentration: 1 μM, replicates: in singlicate; n = 1
[6] = system: TESK1; details: concentration: 1 μM, replicates: in singlicate; n = 1
[7] = system: TGFBR1; details: n = 1
[8] = system: TGFBR2; details: concentration: 1 μM, replicates: in singlicate; n = 1
[9] = system: TIE1; details: concentration: 1 μM, replicates: in singlicate; n = 1
[10] = system: T1, TIE2; details: concentration: 1 μM, replicates: in singlicate; n = 1
T1 construct: gene TEK

[11] = concentration: 1 μM, replicates: in singlicate
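Note: KINOMEscan kinase panel screen.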

Structure (SMILES) | %Inh [1] | %Inh [2] | %Inh [3] | %Inh [4] | %Inh [5] | %Inh [6] | %Inh [7, 11] | %Inh [8] | %Inh [9] | %Inh [10] | %Inh ([7]; 1 µM)
Cn1cncc1-c1cc2c(Nc3ccc(OCc4ccccc4)cc3)ncnc2cn1 [GW281179] | 0% | 0% | 0% | 0% | 0% | 35% | 0% | 0% | 0% | 0% | –
COC(=O)C(NC(=O)NC1CCN(c2ccnc(Nc3ccc(F)cc3)n2)C1)c1ccccc1 (stereo not shown) [GSK1379712] | 0% | 0% | 0% | 18% | 11% | 0% | 26% | 0% | 0% | 0% | –
CS(=O)(=O)CCNCc1nc(-c2ccc3ncnc(Nc4ccc(OCc5ccccc5)c(Cl)c4)c3c2)cs1.Cl [GW582764] | 0% | 0% | 0% | 0% | 0% | 19% | 58% | 0% | 0% | 0% | –
CC[C@@H]1CO[C@H](C(=O)Nc2ccccc2)CN1c1cc(-c2ccc3c(N)n[nH]c3c2)nc(NC)n1 [GSK2376236] | 0% | 1% | 0% | 31% | 0% | 0% | 9% | 0% | 4% | 0% | –
COC(=O)c1cccc(NC(=O)NC2CCN(c3ccnc(Nc4ccc(OC)cc4)n3)C2)c1 (stereo not shown) [GSK1379746] | 0% | 0% | 0% | 0% | 14% | 13% | 41% | 0% | 0% | 0% | –
Cl.Cl.Cl.N#Cc1ccc(CCNc2nccc(-c3cccc(CN4CCNCC4)c3)n2)cc1 [GSK2137462] | 0% | 2% | 0% | 19% | 0% | 11% | 0% | 0% | 2% | 0% | –
CS(=O)(=O)Cc1ccc(Nc2nccc(-c3c(-c4cccc(NC(=O)C5CCCCC5)c4)nn4ncccc34)n2)cc1 [GSK350559] | 11% | 0% | 0% | 29% | 29% | 10% | 0% | 0% | 3% | 0% | –
COc1cccc(C2=C(Nc3cc(Cl)c(O)c(Cl)c3)C(=O)NC2=O)c1 [SB-390767] | 69% | 0% | 29% | 0% | 1% | 0% | 0% | 30% | 0% | 0% | –
CCCCc1nn2ncccc2c1-c1ccnc(NC2CC2)n1 [GW684374] | 0% | 0% | 0% | 7% | 3% | 13% | 29% | 7% | 0% | 0% | –
CNc1nc(-c2ccc3c(N)n[nH]c3c2)cc(N2C[C@@H](C(=O)Nc3ccccc3)CC[C@H]2C)n1 [GSK2298859] | 0% | 0% | 0% | 14% | 4% | 24% | 12% | 0% | 0% | 0% | –
O=C(Nc1n[nH]c2nc(-c3cccs3)c(Br)cc12)C1CC1 [SB-735297] | 10% | 0% | 0% | 33% | 0% | 19% | 0% | 0% | 0% | 12% | –
COc1cc2ncnc(Nc3cccc(Br)c3)c2cc1OC.Cl [GI230329] | 0% | 0% | 0% | 7% | 0% | 31% | 1% | 0% | 0% | 0% | –
COC(=O)C(Cc1ccccc1)NC(=O)NC1CCN(c2ccnc(Nc3ccc(F)cc3)n2)C1 (stereo not shown) [GSK1379714] | 0% | 0% | 0% | 21% | 0% | 16% | 20% | 0% | 16% | 0% | –
CC(C)c1cc(-c2ccc3c(N)n[nH]c3c2)nc(N)n1 [GSK2250882] | 0% | 0% | 0% | 13% | 0% | 35% | 0% | 0% | 0% | 0% | –
CSc1ccc(-c2nc3n(c2-c2ccncc2)CCC3)cc1 [SKF-105561] | 0% | 14% | 9% | 0% | 11% | 8% | 15% | 13% | 0% | 0% | –
COc1ccc(Nc2nccc(-c3ccc(NC(=O)c4cc5cc(F)ccc5[nH]4)cc3)n2)cc1 [GSK1229496] | 0% | 0% | 0% | 11% | 0% | 7% | 9% | 0% | 0% | 0% | –
COc1ccc(CSc2nnc(-c3ccc4ncsc4c3)o2)cc1C(F)(F)F | 31% | 9% | 0% | 13% | 0% | 3% | 5% | 19% | 0% | 19% | –

Structure (SMILES) | %Inh [1] | %Inh [2] | %Inh [3] | %Inh [4] | %Inh [5] | %Inh [6] | %Inh [7, 11] | %Inh [8] | %Inh [9] | %Inh [10] | %Inh ([7]; 1 µM)
Cc1cccc2c(-c3ccncn3)c(-c3ccc(F)cc3)nn12 [GW515532] | 0% | 0% | 0% | 0% | 0% | 17% | 0% | 23% | 14% | 0% | –
CCc1ccc(-c2ccc3c(c2)-c2n[nH]cc2S(=O)(=O)N3C)cc1 | 0% | 27% | 0% | 0% | 0% | 15% | 0% | 0% | 0% | 20% | –
CNCc1ccc2nc(NC(=O)c3ccc(C(C)(C)C)cc3)cn2c1 | 100% | 22% | 93.2% | 0% | 2% | 0% | 3% | 2% | 6% | 4% | –
CCn1c(-c2ccccc2)nc2cnccc21 [SB-733416] | 0% | 0% | 1% | 0% | 0% | 9% | 0% | 8% | 0% | 0% | –
Cc1ccc(NC(=O)Nc2ccc(Cl)c(C(F)(F)F)c2)cc1-c1ccc(C(=O)Nc2ccncc2)cc1 [GSK1398470] | 0% | 0% | 0% | 17% | 8% | 23% | 0% | 7% | 6% | 0% | –
CC(=O)c1c(C)c2cnc(Nc3ccc(N4CCNCC4)cn3)nc2n(C2CCCC2)c1=O | 0% | 0% | 0% | 4% | 0% | 12% | 3% | 0% | 0% | 0% | –
CC(=O)c1c(C)c2cnc(Nc3ccn(C)n3)nc2n(C2CCCC2)c1=O | 0% | 0% | 0% | 0% | 0% | 4% | 0% | 0% | 0% | 0% | –
Fc1ccc(-c2nc[nH]c2-c2ccncc2)cc1 [SB-217360] | 0% | 40% | 7% | 48% | 0% | 0% | 37% | 53% | 0% | 3% | –
Cc1ccc(NC(=O)Nc2ccccc2)cc1-c1ccc(C(=O)Nc2ccncc2)cc1 [GSK1398471] | 0% | 0% | 0% | 17% | 0% | 2% | 0% | 0% | 0% | 0% | –
CNc1cc(-c2ccc3c(N)n[nH]c3c2)nc(N)n1 [GSK2224810] | 56% | 0% | 9% | 9% | 15% | 0% | 36% | 47% | 0% | 0% | –
Cc1nccc(-c2c(-c3ccc(F)cc3)ncn2CCCN2CCOCC2)n1.Cl [SB-282975] | 4% | 12% | 0% | 16% | 15% | 37% | 1% | 0% | 0% | 99.9% | –
FC(F)(F)c1ccccc1-c1cc(-c2c[nH]nc2-c2ccccn2)ccn1 [GW679396] | 0% | 0% | 0% | 18% | 1% | 14% | – | 10% | 0% | 7% | 0%
Nc1nccc(-c2c(-c3ccc(F)cc3)ncn2C2CCN(Cc3ccccc3)CC2)n1 [SB-219980] | 31% | 0% | 10% | 0% | 0% | 0% | 7% | 12% | 1% | 0% | –
COc1cccc(CNC(=O)NC2CCN(c3ccnc(Nc4ccc(F)cc4)n3)C2)c1 (stereo not shown) [GSK1379723] | 0% | 0% | 0% | 0% | 7% | 100% | 21% | 0% | 24% | 0% | –
COc1ccc(Nc2nccc(N3CCC(NC(=O)C(C)c4ccc(Cl)cc4)C3)n2)cc1 (stereo not shown) [GSK1379735] | 0% | 0% | 0% | 4% | 14% | 3% | 23% | 0% | 35% | 8% | –
COc1cccc(NC(=O)Nc2ccc(C)c(-c3ccc(C(=O)Nc4ccncc4)cc3)c2)c1 [GSK1398474] | 0% | 0% | 4% | 29% | 5% | 19% | 0% | 0% | 0% | 0% | –
Cc1ccccc1Cn1ccn2c(=O)cc(N3CCOCC3)nc12 [GSK2269905] | 0% | 0% | 0% | 0% | 16% | 15% | 0% | 0% | 0% | 0% | –
